Measured values: PubChem BioAssay (EPA / NIEHS)
Inconclusive results are not listed. Calls of active or inactive are those of the source. The calls were made as follows, unless noted: active = hit-call score of the fitted dose curve at least 0.9, where 1 is the maximum; inactive = score below 0.9.

Key:
[1] = biological target: Glucocorticoid receptor (Homo sapiens) (UniProt P04150); assay: ATG_GR_TRANS: Attagene TRANS-FACTORIAL HepG2 Assay for human Glucocorticoid Receptor (GR) (AID 2282978; active = hit-call score of the fitted dose curve at least 0.9, where 1 is the maximum;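 also: activators score as hits since higher reporter transcript over DMSO is fitted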); details: HepG2 Attagene TRANS GR reporter, mRNA transcription
Summary of the method: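 HepG2 cells transiently transfected with GAL4-UAS reporter units and exogenous GR-Gal4 chimera, dosed 24 h. Reporter mRNA by RT-PCR, FAM labeling, HpaI digest and capillary electrophoresis; gain-of-signal fit versus DMSO.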

[2] = biological target: Bile acid receptor (Homo sapiens) (UniProt Q96RI1); assay: ATG_FXR_TRANS: Attagene TRANS-FACTORIAL HepG2 Assay for Farnesoid X Receptor (FXR) (AID 2282979; active = hit-call score of the fitted dose curve at least 0.9, where 1 is the maximum;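 also: hits raise reporter mRNA above DMSO so AC50 marks FXR activation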); details: HepG2 Attagene TRANS FXR-GAL4 reporter transcription
Summary of the method: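 Read-out: fluorescent reporter transcripts quantified by capillary electrophoresis after RT-PCR of total RNA. Source cells were HepG2 transiently carrying chimeric NR-GAL4 plus GAL4-UAS reporter units, dosed 24 h. Activity fitted upward relative to DMSO baseline.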

[3] = biological target: Oxysterols receptor LXR-beta (Homo sapiens) (UniProt P55055); assay: ATG_LXRb_TRANS: Attagene TRANS-FACTORIAL HepG2 Assay for human Liver X Receptor beta (LXRb) (AID 2282981; active = hit-call score of the fitted dose curve at least 0.9, where 1 is the maximum); details: HepG2 Attagene TRANS GAL4-LXRb reporter, mRNA
Summary of the method: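 Measures induction of a Gal4-driven reporter transcript in HepG2 cells expressing an exogenous LXRb-Gal4 fusion. Cells are exposed to compound for 24 h before RNA isolation and RT-PCR with capillary electrophoresis detection.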

[4] = biological target: Hepatocyte nuclear factor 4-alpha (Homo sapiens) (UniProt P41235); assay: ATG_HNF4a_TRANS: Attagene TRANS-FACTORIAL HepG2 Assay for human Hepatocyte Nuclear Factor 4 alpha (HNF4a) (AID 2282982; active = hit-call score of the fitted dose curve at least 0.9, where 1 is the maximum); details: HepG2 HNF4a transactivation reporter, mRNA readout
Summary of the method: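 In this trans-factorial format, a chimeric HNF4a-GAL4 fusion drives a GAL4-UAS reporter in transfected HepG2 liver cells. After 24 h treatment, reporter mRNA induction is measured by RT-PCR with capillary electrophoresis, relative to DMSO.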

[5] = ATG_M_06_TRANS: Attagene TRANS-FACTORIAL HepG2 Assay for M06 Transcription Factor (Internal Marker) (AID 2282983; active = hit-call score of the fitted dose curve at least 0.9, where 1 is the maximum); details: HepG2 Attagene TRANS M06 internal marker reporter
Summary of the method: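 Read-out: fluorescent reporter cDNA fragments resolved by capillary electrophoresis after RT-PCR and HpaI cut. Source cells were HepG2 carrying transfected multi-reporter GAL4 constructs, dosed 24 h. Increase over DMSO control analysed.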

[6] = ATG_M_32_TRANS: Attagene TRANS-FACTORIAL HepG2 Assay for M32 Transcription Factor (Internal Marker) (AID 2282984; active = hit-call score of the fitted dose curve at least 0.9, where 1 is the maximum;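 also: transcript level of a background control reporter unit measured by RT-PCR and capillary electrophoresis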); details: HepG2 Attagene TRANS M32 internal marker reporter
Summary of the method: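 After 24 h dosing of transfected HepG2 cells, total RNA was reverse-transcribed, reporter sequences PCR-amplified, 6-FAM labelled by primer extension and HpaI-digested before capillary electrophoresis. Signal increase over DMSO was fitted.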

[7] = biological target: Nuclear receptor subfamily 4 group A member 2 (Homo sapiens) (UniProt P43354); assay: ATG_NURR1_TRANS: Attagene TRANS-FACTORIAL HepG2 Assay for human Nuclear Receptor Related Protein 1 (NURR1) (AID 2282985; active = hit-call score of the fitted dose curve at least 0.9, where 1 is the maximum); details: HepG2 Attagene TRANS reporter, mRNA readout
Summary of the method: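 Chimeric NR-Gal4 fusion activity measured in HepG2 after 24 h treatment. Reporter transcripts detected by RT-PCR and capillary electrophoresis fluorescence; positive-direction curve fitting against DMSO.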

[8] = biological target: Transcriptional activator Myb (Homo sapiens) (UniProt P10242); assay: ATG_Myb_CIS: Attagene CIS-FACTORIAL HepG2 Assay for human Myeloblastosis (Myb) Proto-Oncogene Transcription Factor (AID 2282986); details: HepG2 Attagene CIS-FACTORIAL Myb reporter transcription; actives raise or lower the signal
Summary of the method: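 Transiently transfected HepG2 cells carrying a multiplexed cis-promoter reporter set report endogenous Myb activity after 24 h compound exposure. Reporter mRNA is read by RT-PCR with capillary electrophoresis of fluorescent products, fitted bidirectionally against DMSO.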

[9] = biological target: Nuclear respiratory factor 1 (Homo sapiens) (UniProt Q16656); assay: ATG_NRF1_CIS: Attagene CIS-FACTORIAL HepG2 Assay for human Nuclear Respiratory Factor 1 (NRF1) Orphan Gene (AID 2282987); details: HepG2 NRF1 cis-element reporter, Attagene multiplex; actives raise or lower the signal
Summary of the method: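 HepG2 cells transiently transfected with multiple cis-regulated reporter units, exposed 24 h. Reporter mRNAs measured by RT-PCR, fluorescent labelling, HpaI digestion and capillary electrophoresis; bidirectional fitting against DMSO.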

[10] = ATG_NFI_CIS: Attagene CIS-FACTORIAL HepG2 Assay for human Nuclear Factor I (NFI) (AID 2282989); details: HepG2 cis-regulatory reporter, NFI response element transcription; actives raise or lower the signal
Summary of the method: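 HepG2, transient MRTU, 24 h exposure; RNA→cDNA→PCR→FAM label→HpaI→CE fluorescence. Bidirectional fit, DMSO = baseline.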

[11] = biological target: Myc proto-oncogene protein (Homo sapiens) (UniProt P01106); assay: ATG_Myc_CIS: Attagene CIS-FACTORIAL HepG2 Assay for human Myelocytomatosis (Myc) Proto-Oncogene Transcription Factor (AID 2282990); details: HepG2, Attagene cis-reporter transcription factor activity; actives raise or lower the signal
Summary of the method: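 Multiplexed cis-reporter transcription in HepG2 cells after 24 h chemical treatment. Reporter mRNA measured by RT-PCR and capillary electrophoresis fluorescence; activity fitted bidirectionally against DMSO control.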

[12] = ATG_NF_kB_CIS: Attagene CIS-FACTORIAL HepG2 Assay for human Nuclear Factor Kappa B (NF-kB) (AID 2282991); details: HepG2 Attagene cis-factorial NF-kB reporter mRNA; actives raise or lower the signal
Summary of the method: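 HepG2 cells transfected with cis-promoter-driven reporter units, so endogenous transcription factor activity is measured. Reporter mRNA quantified 24 h after dosing by RT-PCR and capillary electrophoresis, with bidirectional fitting against DMSO.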

[13] = ATG_NRF2_ARE_CIS: Attagene CIS-FACTORIAL HepG2 Assay for human Nuclear Factor Erythroid 2 Related Factor 2 (NFR2) response to Antioxidant Response Elements (ARE) (AID 2282992); details: HepG2 Attagene ARE/NRF2 reporter, transcription factor activity; actives raise or lower the signal
Summary of the method: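 Fluorescence intensity of reporter-specific cDNA fragments, separated by capillary electrophoresis, reflects mRNA induction in transfected HepG2 cells at 24 h. Activity is fitted bidirectionally, DMSO serving as baseline.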

[14] = ATG_Oct_MLP_CIS: Attagene CIS-FACTORIAL HepG2 Assay for human Octamer-Binding Transcription Factor (Oct) (AID 2282993); details: HepG2 Attagene cis-factorial Oct reporter, mRNA; actives raise or lower the signal
Summary of the method: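 Multiplexed cis-reporter assay in human liver HepG2 cells, 24 h incubation. Reporter RNA amplified and labelled, then resolved by capillary electrophoresis; DMSO serves as negative control and baseline.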

[15] = biological target: Cellular tumor antigen p53 (Homo sapiens) (UniProt P04637); assay: ATG_p53_CIS: Attagene CIS-FACTORIAL HepG2 Assay for human p53 Transcription Factor (AID 2282994); details: HepG2 p53 cis-element reporter, Attagene mRNA; actives raise or lower the signal
Summary of the method: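 Transiently transfected HepG2 (multiple cis reporter transcription units); exposure 24 h; reporter RNA via RT-PCR, 6-FAM extension, 2 h HpaI digest at 37 C, CE detection; DMSO baseline.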

[16] = biological target: Oxysterols receptor LXR-alpha (Homo sapiens) (UniProt Q13133); assay: ATG_LXRa_TRANS: Attagene TRANS-FACTORIAL HepG2 Assay for human Liver X Receptor alpha (LXRa) (AID 2282980; active = hit-call score of the fitted dose curve at least 0.9, where 1 is the maximum); details: HepG2 Attagene TRANS reporter, LXRa transactivation
Summary of the method: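 Read-out: reporter transcript levels by RT-PCR plus capillary electrophoresis, fluorescence intensity. Transiently transfected HepG2, exogenous NR-GAL4 chimera, GAL4-UAS reporters; 24 h compound exposure. Activity = increase over DMSO negative control.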

[17] = BSK_3C_TissueFactor: BioMAP Diversity Plus: 3C Assay for Tissue Factor Biomarker Activity (AID 2282997); details: BioMAP 3C HUVEC, tissue factor biomarker readout; actives raise or lower the signal
Summary of the method: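 HUVEC, 3C system, 24 h post-dose; Tissue Factor by ELISA; bidirectional fit vs DMSO baseline.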

[18] = BSK_3C_uPAR: BioMAP Diversity Plus: 3C Assay for Urokinase-type plasminogen activator receptor (uPAR) Biomarker Activity (AID 2282998); details: BioMAP 3C HUVEC, uPAR biomarker ELISA; actives raise or lower the signal
Summary of the method: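 Dose primary human umbilical vein endothelial cells, incubate 24 h, measure cell-surface uPAR by ELISA, then fit the signal in both directions against the DMSO negative control.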

[19] = BSK_3C_VCAM1: BioMAP Diversity Plus: 3C Assay for Vascular cell adhesion molecule 1 (VCAM1) Biomarker Activity (AID 2282999); details: BioMAP 3C HUVEC, VCAM1 ELISA, cytokine-stimulated; actives raise or lower the signal
Summary of the method: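 Vascular primary endothelium (human umbilical vein) was exposed to chemicals and assayed 24 h later. VCAM-1 levels came from ELISA, with DMSO serving as baseline for bidirectional fitting.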

[20] = BSK_4H_Eotaxin3: BioMAP Diversity Plus: 4H Assay for Eotaxin 3 Biomarker Activity (AID 2283000); details: primary human endothelial cells (HUVEC); actives raise or lower the signal
Summary of the method: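 Readout is Eotaxin-3 (CCL26) level by ELISA in primary human umbilical vein endothelial cells harvested 24 h after chemical exposure; activity fitted in both directions against DMSO control.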

Measured: AC50

Chain of Cellular tumor antigen p53 (Homo sapiens) (P04637 whole entry, looked up): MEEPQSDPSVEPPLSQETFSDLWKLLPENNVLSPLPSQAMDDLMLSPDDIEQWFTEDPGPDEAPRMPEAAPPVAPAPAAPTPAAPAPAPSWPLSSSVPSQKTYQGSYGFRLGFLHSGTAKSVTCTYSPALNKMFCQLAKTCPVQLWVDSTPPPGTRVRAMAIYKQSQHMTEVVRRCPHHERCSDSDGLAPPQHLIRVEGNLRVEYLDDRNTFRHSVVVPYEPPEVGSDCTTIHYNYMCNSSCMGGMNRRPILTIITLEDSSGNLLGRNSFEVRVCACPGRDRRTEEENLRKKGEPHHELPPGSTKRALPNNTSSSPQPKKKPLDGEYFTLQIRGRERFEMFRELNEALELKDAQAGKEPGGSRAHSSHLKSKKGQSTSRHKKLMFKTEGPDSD
Chain of Hepatocyte nuclear factor 4-alpha (Homo sapiens) (P41235 whole entry, looked up, the tested form may be a part): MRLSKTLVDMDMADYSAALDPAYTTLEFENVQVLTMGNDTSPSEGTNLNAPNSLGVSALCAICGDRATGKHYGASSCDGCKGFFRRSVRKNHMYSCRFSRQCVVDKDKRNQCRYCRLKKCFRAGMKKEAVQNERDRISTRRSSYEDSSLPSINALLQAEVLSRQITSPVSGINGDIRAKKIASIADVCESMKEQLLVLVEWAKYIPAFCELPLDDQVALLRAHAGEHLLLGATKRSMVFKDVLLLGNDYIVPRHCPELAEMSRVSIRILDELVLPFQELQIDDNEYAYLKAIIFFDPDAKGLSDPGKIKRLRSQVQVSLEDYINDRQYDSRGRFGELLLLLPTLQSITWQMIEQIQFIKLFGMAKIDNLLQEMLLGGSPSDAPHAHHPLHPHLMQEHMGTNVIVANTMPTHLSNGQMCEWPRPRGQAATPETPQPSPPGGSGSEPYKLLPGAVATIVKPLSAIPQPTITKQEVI
Chain of Glucocorticoid receptor (Homo sapiens) (P04150 whole entry, looked up, the tested form may be a part): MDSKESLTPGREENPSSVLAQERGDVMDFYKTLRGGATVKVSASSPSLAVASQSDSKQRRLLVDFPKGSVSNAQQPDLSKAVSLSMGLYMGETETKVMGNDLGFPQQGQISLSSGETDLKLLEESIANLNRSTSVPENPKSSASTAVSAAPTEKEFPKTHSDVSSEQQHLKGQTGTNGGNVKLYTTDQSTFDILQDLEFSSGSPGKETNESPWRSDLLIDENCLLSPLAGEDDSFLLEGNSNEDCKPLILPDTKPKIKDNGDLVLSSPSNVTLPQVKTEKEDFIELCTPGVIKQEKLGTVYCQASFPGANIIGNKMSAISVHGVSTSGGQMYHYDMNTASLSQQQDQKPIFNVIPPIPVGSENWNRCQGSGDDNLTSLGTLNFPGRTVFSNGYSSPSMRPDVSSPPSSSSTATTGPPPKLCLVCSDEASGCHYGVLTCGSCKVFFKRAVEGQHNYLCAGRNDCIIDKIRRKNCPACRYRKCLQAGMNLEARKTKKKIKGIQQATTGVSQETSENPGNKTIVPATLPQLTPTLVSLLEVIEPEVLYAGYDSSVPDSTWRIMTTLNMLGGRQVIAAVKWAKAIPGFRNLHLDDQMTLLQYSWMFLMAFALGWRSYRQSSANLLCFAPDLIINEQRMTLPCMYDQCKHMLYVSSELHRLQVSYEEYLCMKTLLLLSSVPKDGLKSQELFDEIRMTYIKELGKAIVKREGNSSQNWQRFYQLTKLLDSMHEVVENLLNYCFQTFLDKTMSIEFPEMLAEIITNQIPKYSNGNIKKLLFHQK
Chain of Transcriptional activator Myb (Homo sapiens) (P10242 whole entry, looked up): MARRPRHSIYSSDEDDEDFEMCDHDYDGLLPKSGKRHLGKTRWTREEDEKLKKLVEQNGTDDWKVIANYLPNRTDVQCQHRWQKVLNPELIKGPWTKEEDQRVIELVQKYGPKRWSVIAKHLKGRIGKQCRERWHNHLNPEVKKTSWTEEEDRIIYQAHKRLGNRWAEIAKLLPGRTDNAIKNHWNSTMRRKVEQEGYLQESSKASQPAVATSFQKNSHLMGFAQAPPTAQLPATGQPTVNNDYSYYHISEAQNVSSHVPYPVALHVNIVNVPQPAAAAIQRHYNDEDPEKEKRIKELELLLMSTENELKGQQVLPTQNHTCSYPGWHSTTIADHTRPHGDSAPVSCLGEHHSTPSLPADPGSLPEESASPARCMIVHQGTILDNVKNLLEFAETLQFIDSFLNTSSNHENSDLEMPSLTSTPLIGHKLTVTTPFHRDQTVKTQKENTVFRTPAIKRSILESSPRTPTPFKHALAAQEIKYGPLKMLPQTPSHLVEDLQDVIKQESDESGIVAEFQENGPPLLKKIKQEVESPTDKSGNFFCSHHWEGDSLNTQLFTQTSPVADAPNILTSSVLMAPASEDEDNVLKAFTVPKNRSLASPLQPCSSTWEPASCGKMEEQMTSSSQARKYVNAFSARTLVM
Chain of Oxysterols receptor LXR-beta (Homo sapiens) (P55055 whole entry, looked up, the tested form may be a part): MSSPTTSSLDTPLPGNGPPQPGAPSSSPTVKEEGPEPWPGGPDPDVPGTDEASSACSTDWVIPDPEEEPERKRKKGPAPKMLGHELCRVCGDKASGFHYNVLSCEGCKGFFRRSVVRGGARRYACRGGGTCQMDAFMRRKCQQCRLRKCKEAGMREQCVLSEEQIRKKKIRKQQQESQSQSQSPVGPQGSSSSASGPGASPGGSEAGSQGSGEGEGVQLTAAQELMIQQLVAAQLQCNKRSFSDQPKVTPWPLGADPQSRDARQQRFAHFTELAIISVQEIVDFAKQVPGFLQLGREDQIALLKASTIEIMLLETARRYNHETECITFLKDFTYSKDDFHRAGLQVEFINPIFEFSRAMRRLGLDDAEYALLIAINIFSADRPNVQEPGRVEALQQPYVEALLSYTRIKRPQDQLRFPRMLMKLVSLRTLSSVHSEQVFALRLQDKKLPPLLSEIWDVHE
Chain of Nuclear receptor subfamily 4 group A member 2 (Homo sapiens) (P43354 whole entry, looked up, the tested form may be a part): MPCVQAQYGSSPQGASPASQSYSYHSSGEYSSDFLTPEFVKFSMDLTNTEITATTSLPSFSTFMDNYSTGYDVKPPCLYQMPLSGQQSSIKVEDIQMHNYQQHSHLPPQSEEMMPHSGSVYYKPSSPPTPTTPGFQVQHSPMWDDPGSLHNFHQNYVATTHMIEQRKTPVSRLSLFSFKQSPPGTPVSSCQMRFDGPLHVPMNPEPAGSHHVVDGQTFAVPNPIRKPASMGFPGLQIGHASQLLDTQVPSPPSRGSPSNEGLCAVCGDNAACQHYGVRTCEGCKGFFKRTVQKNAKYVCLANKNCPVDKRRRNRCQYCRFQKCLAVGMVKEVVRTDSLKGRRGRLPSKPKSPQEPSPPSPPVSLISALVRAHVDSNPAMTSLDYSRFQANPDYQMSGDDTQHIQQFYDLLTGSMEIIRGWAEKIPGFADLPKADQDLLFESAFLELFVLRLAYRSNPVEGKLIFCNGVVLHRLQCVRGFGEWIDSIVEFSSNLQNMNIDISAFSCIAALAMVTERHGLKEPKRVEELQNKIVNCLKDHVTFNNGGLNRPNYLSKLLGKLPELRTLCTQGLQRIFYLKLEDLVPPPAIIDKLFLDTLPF
Chain of Nuclear respiratory factor 1 (Homo sapiens) (Q16656 whole entry, looked up): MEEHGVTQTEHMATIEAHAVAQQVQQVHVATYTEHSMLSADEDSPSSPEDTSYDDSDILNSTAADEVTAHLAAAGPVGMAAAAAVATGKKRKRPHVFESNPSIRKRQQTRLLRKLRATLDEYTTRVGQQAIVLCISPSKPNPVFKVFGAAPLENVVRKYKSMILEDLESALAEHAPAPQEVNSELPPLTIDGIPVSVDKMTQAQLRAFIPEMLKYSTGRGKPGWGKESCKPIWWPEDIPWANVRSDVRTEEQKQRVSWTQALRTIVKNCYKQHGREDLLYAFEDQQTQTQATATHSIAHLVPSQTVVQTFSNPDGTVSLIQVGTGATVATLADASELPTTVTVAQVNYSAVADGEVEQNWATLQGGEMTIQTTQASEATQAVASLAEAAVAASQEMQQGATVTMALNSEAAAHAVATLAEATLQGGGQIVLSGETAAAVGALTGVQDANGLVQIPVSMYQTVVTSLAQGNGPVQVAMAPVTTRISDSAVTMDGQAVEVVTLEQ
Chain of Bile acid receptor (Homo sapiens) (Q96RI1 whole entry, looked up, the tested form may be a part): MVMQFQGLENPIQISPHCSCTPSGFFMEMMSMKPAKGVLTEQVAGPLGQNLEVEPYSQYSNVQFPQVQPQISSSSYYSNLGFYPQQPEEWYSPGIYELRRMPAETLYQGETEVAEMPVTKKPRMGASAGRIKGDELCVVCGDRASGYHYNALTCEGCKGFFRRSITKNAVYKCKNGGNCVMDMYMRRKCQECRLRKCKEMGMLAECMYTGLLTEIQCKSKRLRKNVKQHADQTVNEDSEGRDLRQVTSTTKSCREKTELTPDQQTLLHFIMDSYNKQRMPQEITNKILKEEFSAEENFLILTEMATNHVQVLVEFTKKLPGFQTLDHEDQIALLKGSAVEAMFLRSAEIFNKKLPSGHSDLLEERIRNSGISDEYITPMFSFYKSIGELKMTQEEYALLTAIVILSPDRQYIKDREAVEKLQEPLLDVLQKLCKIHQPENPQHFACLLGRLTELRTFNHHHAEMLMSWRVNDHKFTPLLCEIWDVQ
Chain of Oxysterols receptor LXR-alpha (Homo sapiens) (Q13133 whole entry, looked up, the tested form may be a part): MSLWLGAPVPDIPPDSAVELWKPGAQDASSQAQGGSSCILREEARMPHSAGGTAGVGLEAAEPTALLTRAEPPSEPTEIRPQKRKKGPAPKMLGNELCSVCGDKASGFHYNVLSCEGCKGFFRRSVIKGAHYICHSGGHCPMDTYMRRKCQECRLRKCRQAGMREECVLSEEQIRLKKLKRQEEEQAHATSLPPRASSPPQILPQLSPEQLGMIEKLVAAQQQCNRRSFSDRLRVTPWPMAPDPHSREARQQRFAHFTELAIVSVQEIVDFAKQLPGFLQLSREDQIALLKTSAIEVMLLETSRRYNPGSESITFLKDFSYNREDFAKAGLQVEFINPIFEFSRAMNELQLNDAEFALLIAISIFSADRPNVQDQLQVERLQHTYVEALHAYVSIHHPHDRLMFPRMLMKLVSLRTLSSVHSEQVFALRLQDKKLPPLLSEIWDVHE

c1ccc(CCCc2ccncc2)cc1
inactive: [1] | [2] | [3] | [4] | [5] | [6] | [7] | [8] | [9] | [10] | [11] | [12] | [14] | [15]
active: [13] 45.4 µM

Nc1ccc(Oc2ccc(N)c(N)c2)cc1
inactive: [1] | [2] | [16] | [5] | [6] | [7] | [9] | [10] | [12] | [14]
active: [13] 30.6 µM

O=P(O)(O)Oc1ccccc1
inactive: [1] | [2] | [3] | [8] | [9] | [11] | [12] | [13] | [14] | [15]

O=S(=O)(O)c1ccccc1C=Cc1ccc(-c2ccc(C=Cc3ccccc3S(=O)(=O)O)cc2)cc1
inactive: [1] | [2] | [16] | [6] | [7] | [8] | [9] | [10] | [11] | [12] | [13] | [14] | [15]

CCCCCCOC(=O)C(C)CC (stereo not given)
inactive: [1] | [2] | [16] | [4] | [6] | [8] | [9] | [11] | [13] | [14] | [15]

O=C(Nc1cccc(C(F)(F)F)c1)c1cc(Br)cc(Br)c1O
active: [9] 172 µM | [10] 100 µM | [11] 166 µM | [12] 169 µM | [13] 0.851 µM | [14] 2.95 µM | [15] 147 µM
inactive: [1] | [2] | [5] | [6] | [7] | [8]

C#CC1(O)CC[C@H]2[C@@H]3CCC4=CCCC[C@@H]4[C@H]3CC[C@@]21C (stereo not given in full)
inactive: [1] | [2] | [6] | [8] | [9] | [10] | [11] | [12] | [14]
active: [16] 1.46 µM | [3] 1.81 µM | [13] 22 µM | [15] 33.4 µM | [17] 8.34 µM | [18] 9.84 µM | [19] 10.4 µM | [20] 11.1 µM

C[Si](C)(C)O[Si](O)(O)O
inactive: [1] | [2] | [16] | [5] | [7] | [8] | [9] | [10] | [11] | [13] | [14]

CCN(CCC#N)c1ccc(N=Nc2c(Cl)cc([N+](=O)[O-])cc2Cl)cc1
inactive: [1] | [2] | [16] | [3] | [4] | [5] | [7] | [8] | [9] | [10] | [11] | [13] | [14] | [15]
